Molecules are shown by their SMILES. Out of some 39,000 compounds screened, about 3,300 (8.5%) were called active. This excerpt belongs to a sample that is enriched for actives.

The experiment has as its system HepG2. Description: cytotoxicity call (relative viability < 0.9). The following applies: 10 µM.
For `COc1ccc([Si](C)(C)[C@@H]2[C@@H](CC(=O)N(CCO)Cc3ccccc3)O[C@]3(C(=O)N(Cc4cccc(N5CCC5=O)c4)c4ccccc43)[C@H]2C)cc1`, the cytotoxicity call is “inactive”.
The same measure for `NNC(=O)CNc1ccc2c(c1)OCO2`: “inactive”.
As for `COc1ccc(S(=O)(=O)N(C)C[C@H]2Oc3ccc(NS(=O)(=O)c4ccccc4)cc3C(=O)N([C@H](C)CO)C[C@@H]2C)cc1`, the entry is “inactive”; as for `C[C@@H]1CN([C@@H](C)CO)C(=O)c2cccc(NS(=O)(=O)c3ccc(Cl)cc3)c2O[C@@H]1CN(C)Cc1ccc(C(F)(F)F)cc1`, “active”; as for `C[C@H](CO)N1C[C@H](C)[C@@H](CN(C)S(=O)(=O)c2cccs2)OCCCC[C@H](C)Oc2ccc(NS(=O)(=O)c3ccc(Cl)cc3)cc2C1=O`, “active”.
The same measure for `COc1ccccc1C#Cc1ccc2c(c1)O[C@H](CN(C)Cc1ccncc1)[C@@H](C)CN([C@H](C)CO)S2(=O)=O`: “inactive”; for `CCNC(=O)c1coc(C)n1`: “inactive”; for `CC1(C)SC2C(NC(=O)C(N)c3ccc(O)cc3)C(=O)N2C1C(=O)O` (stereo unspecified): “inactive”.
For `CO[C@@H]1CN(C)C(=O)c2cc(NC(=O)C3CC3)ccc2OC[C@@H](C)N(C(=O)Cc2ccccn2)C[C@H]1C`, the cytotoxicity call was “inactive”.
The same measure for `O=C(Nc1ccc(-c2nc3ccc(NC(=O)c4ccccc4[N+](=O)[O-])cc3[nH]2)cc1)c1ccccc1[N+](=O)[O-]`: “active”; for `C[C@@H]1CN([C@@H](C)CO)C(=O)Cc2cc(NC(=O)C3CC3)ccc2O[C@H]1CN(C)C(=O)NC1CCCCC1`: “inactive”.
As for `C[C@H](CO)N1C[C@H](C)[C@H](CN(C)S(C)(=O)=O)Oc2ccc(NS(=O)(=O)c3ccccc3)cc2C1=O`, the entry is “inactive”.
The same measure for `COc1ccc(NC(=O)Cn2c(=O)c3c(OC)ccnc3n(C)c2=O)c(OC)c1`: “inactive”.
As to `COc1ccc(C#Cc2ccc3c(c2)[C@]2(C(=O)N3)[C@H](c3ccccc3OCCO)N3[C@H](c4ccccc4)[C@H](c4ccccc4)OC(=O)[C@H]3[C@@H]2C(=O)O)cc1`, the cytotoxicity call is “inactive”.
For `C[C@@H](NC(=O)[C@@H]1CCCC[C@H]1C(=O)O)c1ccccc1.C[C@@H](NC(=O)[C@H]1CCCC[C@H]1C(=O)O)c1ccccc1`, the cytotoxicity call is “inactive”.
As for `C[C@@H]1CCCCO[C@H](CN(C)S(=O)(=O)c2cn(C)cn2)[C@@H](C)CN([C@H](C)CO)C(=O)c2cc(N(C)C)ccc2O1`, the entry is “inactive”; as for `C[C@H](CO)N1C[C@H](C)[C@@H](CN(C)S(=O)(=O)c2cn(C)cn2)Oc2ccc(NC(=O)CCN3CCOCC3)cc2C1=O`, “inactive”.
Turning to `C[C@H]1CN([C@@H](C)CO)C(=O)c2cccc(NC(=O)Nc3ccc4c(c3)OCO4)c2O[C@@H]1CN(C)Cc1ccc(Oc2ccccc2)cc1`, the cytotoxicity call was “inactive”.
Consider `C[C@@H]1CN([C@@H](C)CO)C(=O)c2cccc(NC(=O)Nc3ccc4c(c3)OCO4)c2O[C@@H]1CN(C)Cc1ccc(-c2ccccc2)cc1`, for which the cytotoxicity call was “active”.
As for `C[C@H]1CN([C@@H](C)CO)C(=O)Cc2cc(NS(=O)(=O)c3ccc(Cl)cc3)ccc2O[C@H]1CN(C)C(=O)Nc1cccc2ccccc12`, the entry is “inactive”; as for `COCCN1C[C@H]2[C@H](OC)CCN(S(=O)(=O)c3cn(C)cn3)[C@H]2C1`, “inactive”; as for `C[C@@H]1CN([C@@H](C)CO)C(=O)c2cc(NS(=O)(=O)c3cn(C)cn3)ccc2O[C@H]1CN(C)C(=O)Nc1ccc(F)cc1`, “inactive”.
With `C[C@@H]1CCCCO[C@H](CN(C)C(=O)Nc2ccc(C(F)(F)F)cc2)[C@@H](C)CN([C@H](C)CO)C(=O)c2cc(NS(=O)(=O)c3ccc(F)cc3)ccc2O1`, the cytotoxicity call was “inactive”.
As for `C[C@@H]1CN([C@H](C)CO)C(=O)c2cc(C#CCc3ccccc3)cnc2O[C@H]1CN(C)C(=O)Cc1cccnc1`, the entry is “inactive”.
As for `C[C@@H]1CCCCO[C@@H](CN(C)C(=O)Nc2cccc3ccccc23)[C@H](C)CN([C@@H](C)CO)C(=O)c2cc(NC(=O)Cc3ccccc3)ccc2O1`, the entry is “inactive”; as for `COc1ccc2c3c([nH]c2c1)[C@@H](CO)N(C[C@]13CN(CCc2ccccc2)C1)C(=O)CN1CCOCC1`, “inactive”.
As for `CC(=O)N[C@@H]1CC[C@H](CCNC(=O)C2CC2)O[C@H]1CO`, the entry is “inactive”; as for `COc1ccc(CNC(=O)C[C@H]2CC[C@@H]3[C@H](COc4ccc(NC(=O)C(C)C)cc4C(=O)N3C)O2)cc1`, “inactive”; as for `C[C@@H]1CCCCO[C@@H](CN(C)Cc2ccc(C(F)(F)F)cc2)[C@@H](C)CN([C@H](C)CO)C(=O)c2cc(NC(=O)Nc3ccc(F)cc3)ccc2O1`, “inactive”.
As for `C=CCC[C@@H](Cc1ccc(F)cc1)C(=O)O[C@H](CNC(=O)[C@H](CC=C)CC(=O)N(CCO)Cc1ccccc1)c1ccccc1`, the cytotoxicity call was “inactive”.
In the case of `CO[C@H](CN(C)S(=O)(=O)c1ccc(F)cc1)[C@H](C)CN([C@@H](C)CO)S(=O)(=O)c1cccc(Cl)c1`, the cytotoxicity call is “inactive”.
For the compound `C[C@@H]1CCCCO[C@@H](CN(C)Cc2ccc(Cl)c(Cl)c2)[C@@H](C)CN([C@H](C)CO)C(=O)c2cc(NC(=O)CCCN(C)C)ccc2O1`, the cytotoxicity call is “active”.
As for `COc1ccc(CN(C)C[C@@H]2OCCCC[C@H](C)Oc3ccc(NC(=O)Nc4ccccc4)cc3C(=O)N([C@@H](C)CO)C[C@H]2C)cc1`, the entry is “inactive”.
The same measure for `C=CCC[C@H](Cc1ccc(F)cc1)C(=O)OC[C@@H]1CCCN1C(=O)[C@H](CC=C)CC(=O)N(CCO)Cc1ccccc1`: “inactive”; for `O=C(CCCCCNC(=O)OCc1ccc(CO[C@H]2C[C@@H](c3coc4ccccc4c3=O)C=C(C(=O)N3CCN(Cc4ccccc4)CC3)O2)cc1)NO`: “inactive”.
Consider `C[C@@H]1CN([C@H](C)CO)S(=O)(=O)c2ccc(C#Cc3cccnc3)cc2O[C@H]1CN(C)C(=O)CN(C)C`, for which the cytotoxicity call is “inactive”.
As for `O=C(N[C@H](NC(=S)Nc1ccc(F)c([N+](=O)[O-])c1)C(Cl)(Cl)Cl)C(c1ccccc1)c1ccccc1`, the entry is “active”; as for `CN1C(=O)c2cc(NC(=O)c3ccc(C(F)(F)F)cc3)ccc2OC[C@H]2O[C@H](CC(=O)NC3Cc4ccccc4C3)CC[C@H]21`, “active”; as for `C[C@H](CO)N1C[C@H](C)[C@H](CN(C)S(=O)(=O)c2ccc(Cl)cc2)Oc2ccc(NC(=O)c3ccncc3)cc2CC1=O`, “inactive”.
The same measure for `C[C@H]1CN([C@@H](C)CO)C(=O)c2cccc(NC(=O)Nc3ccccc3)c2O[C@@H]1CN(C)Cc1ccc(Oc2ccccc2)cc1`: “inactive”.
As for `COC[C@@H](O)CNc1ncnc2c1CCNCC2`, the entry is “inactive”; as for `Cc1ccc(S(=O)(=O)Nc2ccc3c(c2)C(=O)N([C@@H](C)CO)C[C@H](C)[C@@H](CN(C)Cc2ccc(Cl)c(Cl)c2)OCCCC[C@@H](C)O3)cc1`, “active”; as for `C[C@H]1CN([C@@H](C)CO)C(=O)c2cccc(NC(=O)Nc3ccccc3)c2O[C@H]1CN(C)Cc1ccc(C(=O)Nc2ccccc2N)cc1`, “active”.
For `C[C@@H]1CN([C@@H](C)CO)C(=O)Cc2cc(NS(=O)(=O)c3ccc(F)cc3)ccc2O[C@@H]1CN(C)Cc1ccc(Cl)c(Cl)c1`, the cytotoxicity call was “active”.
The same measure for `COc1ccc([Si](C)(C)[C@H]2[C@H](CCO)O[C@@]3(C(=O)N(Cc4ccccc4)c4ccc(N5C(=O)c6cccc7cccc5c67)cc43)[C@@H]2C)cc1`: “active”; for `C[C@@H]1CN([C@H](C)CO)C(=O)CCCn2cc(nn2)CO[C@@H]1CN(C)C(=O)c1cc(-c2ccccc2)on1`: “inactive”.

Values taken from the antibiotic and cytotoxicity screens of Wong et al. (2023).
